Results taken from PubChem BioAssay (EPA / NIEHS).
Calls of active or inactive are those of the source. How the source made its calls: active means hit-call score of the fitted dose curve at least 0.9, where 1 is the maximum; inactive means score below 0.9.

What was measured:
Conditions in all cases: mRNA level, 48 h; actives raise or lower the signal
[1] = read-out: Forkhead box O1 (FOXO1), FOXO1 (gene 2308); experiment: LTEA_HepaRG_FOXO1: Life Technologies and Expression Analysis (LTEA) Assay for Forkhead box O1 (FOXO1) using HepaRG (AID 2283456)
Outline: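 Readout is FOXO1 transcript level by multiplexed qRT-PCR against three housekeeping genes, curve-fitted in both directions relative to 0.5% DMSO vehicle. Human HepaRG cultures received chemicals for 48 h, up to 100 uM in half-log steps.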

[2] = read-out: growth arrest and DNA damage 45 (GADD45A), GADD45A (gene 1647); experiment: LTEA_HepaRG_GADD45A: Life Technologies and Expression Analysis (LTEA) Assay for growth arrest and DNA damage 45 (GADD45A) using HepaRG (AID 2283458)
Outline: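 Differentiated HepaRG cells were exposed in duplicate for 48 h in serum-free induction medium to 8-point half-log concentrations up to 100 uM in 0.5% DMSO. GADD45A mRNA was measured by TaqMan qRT-PCR, normalized to ACTB, GAPDH and POLR2A, with bidirectional fitting versus DMSO.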

[3] = read-out: Forkhead box O3 (FOXO3), FOXO3 (gene 2309); experiment: LTEA_HepaRG_FOXO3: Life Technologies and Expression Analysis (LTEA) Assay for Forkhead box O3 (FOXO3) using HepaRG (AID 2283459)
Outline: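 HepaRG, 48 h post-dose; 8 conc., half-log from 100 uM, 0.5% DMSO, duplicates; serum-free induction medium. Readout: FOXO3 mRNA, TaqMan qRT-PCR, housekeeping-normalized. Bidirectional curve fit vs DMSO baseline.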

[4] = read-out: ABC Transporter (ABCB1), ABCB1 (gene 5243); experiment: LTEA_HepaRG_ABCB1: Life Technologies and Expression Analysis (LTEA) Assay for ABC Transporter (ABCB1) using HepaRG (AID 2283460)
Outline: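 Expression of ABCB1 was quantified by qRT-PCR against three housekeeping genes after human HepaRG cultures received test chemicals for 48 hours. Concentrations spanned eight half-log steps topping at 100 uM in 0.5% DMSO; gain or loss of signal was fitted relative to vehicle.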

[5] = read-out: growth arrest and DNA damage 45 (GADD45B), GADD45B (gene 4616); experiment: LTEA_HepaRG_GADD45B: Life Technologies and Expression Analysis (LTEA) Assay for growth arrest and DNA damage 45 (GADD45B) using HepaRG (AID 2283461)
Outline: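 qRT-PCR read-out (Fluidigm TaqMan, housekeeping-normalized) of mRNA change in human HepaRG cells after 48 h chemical exposure; 8-point curve, top 100 uM, half-log steps, 0.5% DMSO vehicle; gain or loss fitted relative to DMSO baseline.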

[6] = read-out: ABC Transporter (ABCC3), ABCC3 (gene 8714); experiment: LTEA_HepaRG_ABCC3: Life Technologies and Expression Analysis (LTEA) Assay for ABC Transporter (ABCC3) using HepaRG (AID 2283462)
Outline: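 qRT-PCR read-out of ABCC3 transcript, normalized to three housekeeping genes (ACTB, GAPDH, POLR2A), after 48 h chemical exposure of human HepaRG cells. Eight half-log concentrations, highest 100 uM, in 0.5% DMSO; gain or loss fitted relative to DMSO baseline.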

[7] = read-out: ABC Transporter (ABCB11), ABCB11 (gene 8647); experiment: LTEA_HepaRG_ABCB11: Life Technologies and Expression Analysis (LTEA) Assay for ABC Transporter (ABCB11) using HepaRG (AID 2283463)
Outline: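 ABCB11 transcript levels are read by Fluidigm TaqMan qRT-PCR after 48 h chemical treatment of human HepaRG cells. Concentrations span 100 uM downward in half-log steps with 0.5% DMSO; gain or loss is fitted against DMSO controls.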

[8] = read-out: ABC Transporter (ABCC2), ABCC2 (gene 1244); experiment: LTEA_HepaRG_ABCC2: Life Technologies and Expression Analysis (LTEA) Assay for ABC Transporter (ABCC2) using HepaRG (AID 2283464)
Outline: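 qRT-PCR (TaqMan, Fluidigm array) read-out of ABCC2 mRNA, normalized to three housekeeping genes. Differentiated HepaRG cells were treated 48 h in serum-free induction medium with 8-point half-log series from 100 uM in 0.5% DMSO; curves fitted bidirectionally relative to DMSO.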

[9] = read-out: Broad substrate specificity ATP-binding cassette transporter ABCG2 (Homo sapiens) (UniProt Q9UNQ0); experiment: LTEA_HepaRG_ABCG2: Life Technologies and Expression Analysis (LTEA) Assay for ABC Transporter (ABCG2) using HepaRG (AID 2283465)
Outline: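 Read-out is ABCG2 mRNA induction or loss quantified by qRT-PCR after 48 h chemical treatment of human HepaRG cells, normalized to three housekeeping genes. Concentrations reached 100 uM top in half-log steps; fitting was bidirectional against 0.5% DMSO.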

[10] = read-out: ATP-citrate lyase (ACLY), ACLY (gene 47); experiment: LTEA_HepaRG_ACLY: Life Technologies and Expression Analysis (LTEA) Assay for ATP-citrate lyase (ACLY) using HepaRG (AID 2283466)
Outline: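 HepaRG, 48 h exposure, 8-pt half-log dilutions (top 100 uM), 0.5% DMSO. Readout: ACLY mRNA, TaqMan qRT-PCR, housekeeping-normalized (ACTB/GAPDH/POLR2A). Bidirectional curve fit vs DMSO.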

[11] = read-out: Alkaline Phosphatase, Placental (ALPP) gene, ALPP (gene 250); experiment: LTEA_HepaRG_ALPP: Life Technologies and Expression Analysis (LTEA) Assay for Alkaline Phosphatase, Placental (ALPP) gene using HepaRG (AID 2283468)
Outline: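 qRT-PCR readout of ALPP mRNA (Fluidigm TaqMan), normalized to ACTB/GAPDH/POLR2A, after 48 h chemical exposure of HepaRG cells; 8-point half-log series, top 100 uM, 0.5% DMSO vehicle. Bidirectional curve fit versus DMSO baseline.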

[12] = read-out: Bcl-2 (BAD) gene, BAD (gene 572); experiment: LTEA_HepaRG_BAD: Life Technologies and Expression Analysis (LTEA) Assay for Bcl-2 (BAD) gene using HepaRG (AID 2283469)
Outline: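 BAD transcript change, measured by qRT-PCR against three housekeeping genes and fitted in both directions relative to 0.5% DMSO, after 48 h chemical treatment of human HepaRG liver cells at concentrations up to 100 uM.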

[13] = read-out: Bcl-2 (BAX) gene, BAX (gene 581); experiment: LTEA_HepaRG_BAX: Life Technologies and Expression Analysis (LTEA) Assay for Bcl-2 (BAX) gene using HepaRG (AID 2283470)
Outline: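 Differentiated human HepaRG cells, plated 48 h then switched to serum-free induction medium, were exposed 48 h to 8 half-log concentrations up to 100 uM in 0.5% DMSO; BAX mRNA measured by qRT-PCR, normalized to ACTB, GAPDH, POLR2A.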

[14] = read-out: adenosine kinase (ADK) gene, ADK (gene 132); experiment: LTEA_HepaRG_ADK: Life Technologies and Expression Analysis (LTEA) Assay for adenosine kinase (ADK) gene using HepaRG (AID 2283471)
Outline: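 HepaRG (human liver), 48 h chemical exposure, 8-pt half-log series, top 100 uM, 0.5% DMSO vehicle. Readout: ADK mRNA by qRT-PCR vs housekeeping genes; bidirectional curve fit relative to DMSO baseline.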

[15] = read-out: Alpha-fetoprotein (AFP) gene, AFP (gene 174); experiment: LTEA_HepaRG_AFP: Life Technologies and Expression Analysis (LTEA) Assay for Alpha-fetoprotein (AFP) gene using HepaRG (AID 2283472)
Outline: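 Human HepaRG cells plated 48 h, then switched to serum-free induction medium and exposed in duplicate for 48 h to 8-point half-log series from 100 uM in 0.5% DMSO. AFP mRNA by qRT-PCR, normalized to ACTB, GAPDH, POLR2A; bidirectional fit versus DMSO.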

BCL2L11 (gene 10018) = experiment: LTEA_HepaRG_BCL2L11: Life Technologies and Expression Analysis (LTEA) Assay for Bcl-2 (BCL2L11) gene using HepaRG (AID 2283473)
Outline: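 HepaRG, 48 h exposure, 8-pt half-log series from 100 uM in 0.5% DMSO, duplicates; qRT-PCR (Fluidigm TaqMan) for BCL2L11, housekeeping-normalized; bidirectional curve fit relative to DMSO baseline.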

[16] = read-out: Apolipoprotein A-V (APOA5) gene, APOA5 (gene 116519); experiment: LTEA_HepaRG_APOA5: Life Technologies and Expression Analysis (LTEA) Assay for Apolipoprotein A-V (APOA5) gene using HepaRG (AID 2283474)
Outline: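 HepaRG, 48 h chemical exposure in serum-free induction medium, 8-pt half-log series (top 100 uM), 0.5% DMSO vehicle, duplicates. Readout: APOA5 mRNA by qRT-PCR, housekeeping-normalized; bidirectional fit vs DMSO baseline.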

[17] = read-out: Apoptosis regulator Bcl-2 (Homo sapiens) (UniProt P10415); experiment: LTEA_HepaRG_BCL2: Life Technologies and Expression Analysis (LTEA) Assay for Bcl-2 gene using HepaRG (AID 2283475)
Outline: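 Differentiated HepaRG cells in serum-free induction medium were exposed for 48 h to eight half-log concentrations up to 100 uM in 0.5% DMSO, in duplicate. BCL2 mRNA was quantified by TaqMan qRT-PCR normalised to ACTB, GAPDH and POLR2A, with bidirectional fitting versus DMSO.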

[18] = read-out: Peroxisomal acyl-coenzyme A oxidase 1 (ACOX1) gene, ACOX1 (gene 51); experiment: LTEA_HepaRG_ACOX1: Life Technologies and Expression Analysis (LTEA) Assay for Peroxisomal acyl-coenzyme A oxidase 1 (ACOX1) gene using HepaRG (AID 2283467)
Outline: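 Measured by qRT-PCR against three housekeeping genes: ACOX1 transcript change in human HepaRG cells after 48 h dosing. Concentrations ran up to 100 uM in half-log steps. Curves were fitted bidirectionally relative to 0.5% DMSO.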

Measured: AC50

Chain of Broad substrate specificity ATP-binding cassette transporter ABCG2 (Homo sapiens) (Q9UNQ0 whole entry, looked up): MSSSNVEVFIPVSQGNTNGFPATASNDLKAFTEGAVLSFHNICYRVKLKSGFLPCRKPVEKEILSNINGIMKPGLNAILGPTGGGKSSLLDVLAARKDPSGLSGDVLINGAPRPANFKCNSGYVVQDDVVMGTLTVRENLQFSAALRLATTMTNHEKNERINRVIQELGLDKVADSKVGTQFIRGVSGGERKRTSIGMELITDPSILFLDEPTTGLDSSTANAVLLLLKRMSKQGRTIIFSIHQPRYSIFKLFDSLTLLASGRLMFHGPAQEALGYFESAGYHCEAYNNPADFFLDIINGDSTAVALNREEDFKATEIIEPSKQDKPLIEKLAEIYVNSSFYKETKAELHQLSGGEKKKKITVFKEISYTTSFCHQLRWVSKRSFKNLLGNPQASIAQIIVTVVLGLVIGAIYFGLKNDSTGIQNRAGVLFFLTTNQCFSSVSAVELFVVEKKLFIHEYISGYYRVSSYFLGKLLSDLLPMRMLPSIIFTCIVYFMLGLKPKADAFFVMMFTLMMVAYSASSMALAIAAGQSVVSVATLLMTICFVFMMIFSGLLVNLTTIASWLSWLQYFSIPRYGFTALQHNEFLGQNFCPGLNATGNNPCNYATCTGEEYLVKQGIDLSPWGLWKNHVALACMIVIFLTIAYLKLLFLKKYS
Chain of Apoptosis regulator Bcl-2 (Homo sapiens) (P10415 whole entry, looked up): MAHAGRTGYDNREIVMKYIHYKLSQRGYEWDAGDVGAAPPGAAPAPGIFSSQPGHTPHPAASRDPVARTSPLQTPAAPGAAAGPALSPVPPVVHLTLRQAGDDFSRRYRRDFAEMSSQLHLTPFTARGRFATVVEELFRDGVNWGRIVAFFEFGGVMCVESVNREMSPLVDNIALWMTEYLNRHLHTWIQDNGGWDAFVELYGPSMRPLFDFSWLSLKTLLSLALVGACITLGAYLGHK

CC(COCC(C)OC(=O)c1ccccc1)OC(=O)c1ccccc1 (centres undefined)
inactive: [1] | [2] | [3] | [4] | [5] | [6] | [7] | [8] | [9] | [10] | [11] | [12] | [13] | [14] | [15] | BCL2L11 (gene 10018) | [16] | [17]

O=Cc1ccccc1C=O
inactive: [1] | [2] | [3] | [4] | [5] | [6] | [7] | [8] | [9] | [10] | [18] | [11] | [12] | [13] | [14] | [15] | BCL2L11 (gene 10018) | [16] | [17]

Oc1ccccc1O
inactive: [1] | [2] | [3] | [4] | [5] | [6] | [7] | [8] | [9] | [18] | [11] | [12] | [13] | [14] | [15] | BCL2L11 (gene 10018) | [16] | [17]

NCCOCCOCCN
active: [9] 12.1 µM
inactive: [1] | [2] | [3] | [4] | [5] | [6] | [7] | [8] | [10] | [18] | [11] | [12] | [13] | [14] | [15] | BCL2L11 (gene 10018) | [16] | [17]

CC(C)c1cccc(C(C)C)c1NC(=O)NS(=O)(=O)c1cc(C(C)(C)O)co1
inactive: [1] | [2] | [3] | [5] | [6] | [7] | [18] | [11] | [12] | [13] | [14] | [15] | BCL2L11 (gene 10018) | [16] | [17]
active: [4] 6.65 µM | [8] 3.34 µM | [9] 12.6 µM

OCC(O)CO
inactive: [1] | [2] | [3] | [4] | [5] | [6] | [7] | [8] | [9] | [10] | [18] | [11] | [12] | [13] | [14] | [15] | BCL2L11 (gene 10018) | [16] | [17]

O=C(N[C@@H](c1ccccc1)[C@@H]1CCCCN1)c1cccc(C(F)(F)F)c1Cl
active: [1] 75.9 µM | [3] 73.4 µM | [4] 89.9 µM | [5] 50 µM | [6] 12.9 µM | [7] 24.1 µM | [8] 78.1 µM | [18] 74.2 µM | [11] 10.8 µM | [14] 78.2 µM | [15] 25.5 µM | BCL2L11 (gene 10018) 85.7 µM
inactive: [2] | [9] | [12] | [13] | [16] | [17]
